High-throughput results from PubChem.
A selection follows.
aSyn 5UTR act – Activators working through SNCA 5'UTR binding (MLPCN). alpha-synuclein 5'UTR reporter, activators screen. activity score, % (tested at 7.5 µM), hits read low. 7.1% of 300,000 active; in the data active means activity score below about -60%
Large screens that a line does not name were inactive.

COc1ccc(C(=O)/C=C2\Sc3ccccc3N2C)cc1	aSyn 5UTR act -179.5
Cc1nc2ccccc2n1CCCOc1ccccc1	aSyn 5UTR act -89
C/C(=N\Nc1ccc2nncn2n1)c1ccccn1	none
CCCCOc1cccc(-c2cc(C(=O)NNC(=S)NCC)c3ccccc3n2)c1	aSyn 5UTR act -69.0
C/C(=N/NC(=O)c1ccc2c(c1)OCO2)c1ccc(Br)s1	aSyn 5UTR act -89
CCN(CC)Cc1c(C(=O)N/N=C/c2ccc(OCc3ccccc3C)cc2)nnn1-c1nonc1N	aSyn 5UTR act -87
O=C(N=C1N=C2C=CC=CN2Cc2ccccc21)c1ccc(S(=O)(=O)N2CCCC2)cc1	aSyn 5UTR act -134
Cc1ccc(NC(=S)NC(=O)C2CCCC2)cc1C	aSyn 5UTR act -131
COc1ccc(NC(=O)CSc2n[nH]c(N)n2)cc1OC	aSyn 5UTR act -92.3
O=C(NCCc1c[nH]c2ccccc12)C(=O)Nc1ccccc1	aSyn 5UTR act -65.3
O=C(c1cc2ccccc2o1)c1cccs1	aSyn 5UTR act -134
c1ccc(-c2nnc(-c3ccncc3)o2)cc1	aSyn 5UTR act -89.0
CC(=O)Nc1ccc(S(=O)(=O)N/N=C/c2ccc(C)s2)cc1	aSyn 5UTR act -137
CCC(C)c1ccc(NC(=O)C2CC2)cc1 (stereo not given)	aSyn 5UTR act -73
O=C(Nc1cnccn1)Nc1ccc(Cl)cc1Cl	aSyn 5UTR act -62
COc1ccc(-n2c(C)cc(C(=O)CSc3ccc(NC(C)=O)cc3)c2C)cc1	aSyn 5UTR act -89
O=C1c2ccccc2S(=O)(=O)c2cc(N3CCC4(CC3)OCCO4)ccc21	aSyn 5UTR act -118
CC(C)(C)c1csc(N/N=C/c2cccnc2)n1	aSyn 5UTR act -173
Cc1ccc(CSc2nnc(SCC(=O)N/N=C/C=C/c3ccccc3[N+](=O)[O-])s2)cc1	none
Cc1nc(-c2ccc(NC(=O)C3CC3)cc2)cs1	aSyn 5UTR act -160.5
O=C(Nc1ccc(-c2noc(CCc3ccccc3)n2)cc1)c1cccnc1	aSyn 5UTR act -67
Cc1ccc2c(CC(=O)NCc3ccco3)coc2c1C	aSyn 5UTR act -95
Oc1ccccc1-c1csc(-c2ccccc2)n1	aSyn 5UTR act -122
N#C/C(=C\c1ccc(OCc2ccc(F)cc2)cc1)C(=O)Nc1cccc(C(=O)O)c1	aSyn 5UTR act -107.6
O=C(NC(=S)Nc1ccccc1O)c1ccc(Cl)cc1Cl	aSyn 5UTR act -106.3
O=[N+]([O-])c1ccc2nc(-c3ccccc3)oc2c1	aSyn 5UTR act -224
O=c1[nH]c(Nc2ccccn2)cc2ccccc12	aSyn 5UTR act -112.3
CCOc1ccc(C(=O)Nc2ccccc2C(=O)O)cc1	aSyn 5UTR act -89.5
CCn1c(=O)c2cc(C(=O)NCCCOC)sc2c2ccccc21	aSyn 5UTR act -85
Cc1nn(C)c(Sc2ccccc2N)c1[N+](=O)[O-]	aSyn 5UTR act -69
CCCN1CCN(CCCNC(=O)c2ccc3nc(N4CCC(C)CC4)sc3c2)CC1	aSyn 5UTR act -169
O=C1CCNc2cc3ccccc3cc21	none
COc1ccccc1-c1cnn2c(NC3CCCC3)cc(C)nc12	aSyn 5UTR act -181.9
Cc1cc(C)n2ncc(C(=O)Nc3ccc(Cl)c(Cl)c3)c2n1	aSyn 5UTR act -105.6
C=CCc1ccc(OCCn2nnc3ccccc32)c(OC)c1	aSyn 5UTR act -248
COC(=O)c1c(C)[nH]c(C(=O)/C=C/c2ccccc2Cl)c1C	aSyn 5UTR act -302
COC(=O)c1ccccc1NC(=O)/C=C/c1ccco1	aSyn 5UTR act -68
C(=N\Nc1ccccn1)/c1c[nH]c2ccccc12	aSyn 5UTR act -114
COc1ccc(C)c2sc(NC(=O)C3=COCCO3)nc12	aSyn 5UTR act -77
COc1cc(/C=C(\C#N)C(=O)Nc2cccc(C(=O)O)c2)ccc1OCc1ccc(F)cc1	aSyn 5UTR act -90.2
C=CCn1c(SCC(C)=O)nc2scc(-c3ccc(C)o3)c2c1=O	aSyn 5UTR act -150
Cc1ccc(C(=O)Nc2ncc([N+](=O)[O-])s2)cc1	none
O=C(Nc1nc2ccccc2s1)c1ccc([N+](=O)[O-])o1	aSyn 5UTR act -173.0
CCOC(=O)c1ccc(-c2ccc(/C=N/NC(=O)CN(c3ccccc3Br)S(C)(=O)=O)o2)cc1	aSyn 5UTR act -140
O=C(Nc1cccc2ncccc12)c1ccc([N+](=O)[O-])o1	aSyn 5UTR act -169.5
S=C(c1ccc(-c2cccc(Cl)c2)o1)N1CCOCC1	aSyn 5UTR act -144.3
CN(C(=O)c1cccc(COc2ccc(Cl)cc2Cl)c1)c1ccccc1	aSyn 5UTR act -120
Cc1cccc(OCC(=O)O/N=C(\N)c2ccccn2)c1	aSyn 5UTR act -115.6
CCOc1ccc(C(=O)NC(=S)Nc2ccccn2)cc1[N+](=O)[O-]	aSyn 5UTR act -104
Cc1cnn(-c2cc(Oc3ccccc3)ncn2)c1	aSyn 5UTR act -216
Cc1ccc(Nc2nc(-c3cccnc3)cs2)cc1Cl	aSyn 5UTR act -174.9
O=[N+]([O-])c1ccc(N=Cc2sc3ccccc3c2O)cc1	aSyn 5UTR act -68
CCCCc1nc2cc(C(=O)N(C)C3CCOCC3)ccc2o1	aSyn 5UTR act -164.7
